Results from PubChem BioAssay AID488969 (Vanderbilt High Throughput Screening Facility, 2010).
In all, about 110,000 compounds were measured (“z-score”: median about -0.1, highest 2% from about 2 on). For the sample, the highest values were picked, then their nearest neighbours and some compounds at random. Calls of active or inactive are those of the source.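 The calls were made as follows: active = z-score in the third read window above 3 or below -3; inactive = the rest.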

target: Metabotropic glutamate receptor 8 (Rattus norvegicus) (UniProt P70579); experiment: mGluR8 Gi/Go-coupled signaling modulation – cell-based, rat, thallium flux, HTS, primary screen (AID 488969); details: HEK293 rat mGluR8, GIRK (G protein-gated inwardly rectifying potassium channel) thallium flux, FluoZin2; at 10 µM; stronger effect = higher value; submaximal glutamate (EC20) added with thallium
Sequence (P70579 whole entry, looked up): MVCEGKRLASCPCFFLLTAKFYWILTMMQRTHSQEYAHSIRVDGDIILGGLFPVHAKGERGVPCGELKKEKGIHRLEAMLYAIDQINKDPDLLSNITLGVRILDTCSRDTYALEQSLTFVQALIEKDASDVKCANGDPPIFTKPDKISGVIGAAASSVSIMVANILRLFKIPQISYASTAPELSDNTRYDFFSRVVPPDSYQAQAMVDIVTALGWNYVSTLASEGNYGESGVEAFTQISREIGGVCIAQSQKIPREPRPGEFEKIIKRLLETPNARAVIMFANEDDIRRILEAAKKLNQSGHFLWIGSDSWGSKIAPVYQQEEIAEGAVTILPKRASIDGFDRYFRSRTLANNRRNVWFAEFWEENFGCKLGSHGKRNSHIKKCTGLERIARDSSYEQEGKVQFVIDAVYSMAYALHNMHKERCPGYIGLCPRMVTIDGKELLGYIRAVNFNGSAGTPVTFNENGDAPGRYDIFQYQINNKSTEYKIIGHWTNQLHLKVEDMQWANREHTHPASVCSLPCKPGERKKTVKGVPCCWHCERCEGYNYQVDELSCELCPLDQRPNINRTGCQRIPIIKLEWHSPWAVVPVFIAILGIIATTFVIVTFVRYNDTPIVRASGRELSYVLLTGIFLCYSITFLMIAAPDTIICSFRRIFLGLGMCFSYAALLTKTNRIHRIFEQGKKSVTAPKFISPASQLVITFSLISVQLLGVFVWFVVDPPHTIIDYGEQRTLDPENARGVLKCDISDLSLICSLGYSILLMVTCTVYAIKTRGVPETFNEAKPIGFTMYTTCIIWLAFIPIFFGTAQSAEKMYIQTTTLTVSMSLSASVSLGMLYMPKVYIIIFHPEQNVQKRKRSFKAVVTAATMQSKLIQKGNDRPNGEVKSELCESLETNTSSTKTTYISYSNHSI

SMILES	z-score
CCOC(=O)c1ccc(N2C(=O)C3ON(c4ccccc4)C(c4ccco4)C3C2=O)cc1 (stereo not given)	-0.354
Cc1cccc(C(=O)NC(=S)Nc2ccccc2C(F)(F)F)c1	3.38 (active)
Cc1ccc(-c2cc(-c3n[nH]c(=S)o3)c3ccccc3n2)cc1	8.6 (active)
COc1cccc(C2C(C(N)=O)=C(C)Nc3nc(-c4cccc(Cl)c4)nn32)c1 (stereo not given)	-0.342
Cc1ccc2nc(NC(=O)Cc3cccs3)sc2c1	0.542
Cc1cccc(NC(=S)NNC(=O)c2ccccc2Br)c1	0.847
COc1ccc(-c2nc(C)ncc2-c2csc(C)n2)c(O)c1	-0.348
COCC(=O)Nc1cc([N+](=O)[O-])ccc1C	-0.258
COc1ccc(C2c3c(oc4ccccc4c3=O)C(=O)N2c2ccccn2)cc1 (stereo not given)	-0.221
O=C(CSc1nnc(Nc2ccccc2)s1)NN1C(=O)NC2(CCCCC2)C1=O	2.14
CC(C)COn1c(=S)[nH]c2ccccc2c1=O	3.03 (active)
S=C(Nc1ccc(Cl)cc1)c1nc2ccccc2s1	0.236
O=C(NC(=S)Nc1ccc2[nH]ncc2c1)c1ccccc1	-0.139
O=C(c1ccco1)N1CCCC(c2ccccc2)C1 (stereo not given)	-0.388
Cc1ccc(Cn2c(SCC(=O)Nc3cc(C)on3)nc3ccccc3c2=O)cc1	1.07
Cc1ccc(NC(=S)NNC(=O)c2ccccc2OC(F)F)cc1	0.966
CC(C)(CNC(=O)/C=C/c1ccc(F)cc1)CNC(=O)/C=C/c1ccc(F)cc1	-0.186
c1ccc(COc2ccc(OCCCCN3CCCCC3)cc2)cc1	2.79
CC(=N\Nc1ccc(Cl)cc1)/C(=N/O)C(=O)Nc1ccccc1	0.0464
CCc1ccccc1N(CC)C(=O)CCc1nc(-c2ccc(C)cc2)no1	-0.0345
CN(C)CCNC(=O)C1CCCNC1=O (stereo not given)	0.0264
N=c1c2c(ncn1Cc1ccco1)Oc1c(ccc3ccccc13)C2c1ccccc1 (stereo not given)	0.538
CCOC(=O)c1c(CN(CC)CC)oc2cc(Br)c(O)cc12	-1.27
Cc1ccsc1/C=C1/SC(N2CC(C)OC(C)C2)=NC1=O (stereo not given)	-0.238
Cc1ccc(NC(=S)c2nc3ccccc3s2)cc1	0.791

SMILES	z-score
CCOc1ccccc1C(=O)N[C@H](C(=O)Nc1nc2c(s1)CCCC2)C(C)C	0.39
Cc1ccc(-c2csc3nc[nH]c(=S)c23)cc1C	15.9 (active)
O=C(Nc1ncc(C(F)(F)F)cc1Cl)C1COc2ccccc2O1 (stereo not given)	-0.304
CCn1c(=O)c(-c2ccccc2)c(O)c2ccccc21	1.28
COc1cc(C(=O)Nc2ccc3c(c2)OCCO3)ccc1OC(C)C	2.41
COc1cc(/C=C2/C(=O)N(c3ccccc3)N=C2C)ccc1OS(=O)(=O)c1ccccc1	-0.322
CC(=O)Nc1cccc2c1C(=O)N(c1ccc(C)cc1)C2=O	0.845
CCCCc1nnc(NC(=O)CCSc2ccccc2)s1	0.0449
CCn1c(NC(=O)c2ccc(F)cc2)c2ccccc2nc1=O	0.0383
Cc1cnc(NC(=O)COc2ccccc2Cl)s1	3.06 (active)
COc1ccc(-c2cc3nc(C4CCN(C(=O)OC(C)(C)C)CC4)c(C(=O)O)cn3n2)cc1	-0.691
S=C(Nc1ccccc1)c1ccccn1	2.52
Cc1ccccc1OCC(O)Cn1c(=N)n(CCN2CCOCC2)c2ccccc21 (stereo not given)	1.12
C/C(=N\NC(=O)c1cccc(C)c1)c1cccc(NC(=O)c2ccco2)c1	-0.159
Cc1cccc(NC(=O)c2cc(Cl)nc3ccccc23)c1	-0.228
O=C(CSc1ccccc1)N(c1ccc(Br)cc1)c1nccs1	9.08 (active)
O=C(COc1ccccc1O)Nc1ccc(Cl)cc1	-0.0165
COC(=O)C1=C(C)N(CC(C)C)C(=O)/C1=C\c1cccs1	-0.236
COc1cccc2sc(NC(=O)c3ccc(Br)s3)nc12	0.601
CN(C)[C@@H]1CCC[C@H]1OC(=O)C(c1ccccc1)c1ccccc1	-1.41
O=C(CC1NC2CCCCC2NC1=O)Nc1cccc(C(F)(F)F)c1 (stereo not given)	0.497
O=C(CNC(=O)c1ccccc1F)N/N=C/c1cc(Br)ccc1OC(=O)/C=C/c1ccco1	-0.338
O=C(CCc1ccccc1)N1CCN(c2ccccn2)CC1	-0.254
O=C(COC(=O)CN1C(=O)c2ccccc2C1=O)Nc1ncc(Cl)cc1Cl	0.719
O=C(CSc1ncn[nH]1)Nc1nc(-c2ccccc2)cs1	0.0129

SMILES	z-score
O=C(NC1CS(=O)(=O)CC1NCc1ccccc1)c1ccccc1 (stereo not given)	0.00939
Cc1c(C#N)c2ncn(Cc3ccccc3)c(=O)c2n1-c1ccccc1	-0.85
O=C(Nc1ccc(CN2CCOCC2)cc1)c1cc2ccccc2o1	0.834
COc1ccc(C2C(C(N)=O)=C(C)Nc3nc(-c4ccccc4OC)nn32)cc1OC (stereo not given)	0.317
Brc1ccccc1-c1nnc2sc(Cc3ccccc3)nn12	-2.32
Cc1ccc(CNC(=S)Nc2ccc(OC(F)F)cc2C)cc1	-0.531
COC(=O)Nc1snnc1C	-0.189
O=C(NC(=S)N1CCCCCC1)C1CC1	0.000532
Cc1ccc(CNC(=O)c2cc3c(C)nc4ccccc4c3o2)cc1	0.19
Cn1c(SCC(N)=O)nnc1-c1ccccc1	0.403
CC1=NN(C(=O)COc2ccc(C)c(C)c2)C(O)(c2ccc(Cl)cc2)C1 (stereo not given)	-0.32
COc1ccc(C)cc1S(=O)(=O)N(C)CC(=O)NC1CCCC1	-0.639
O=S(=O)(Nc1cc(Sc2cccc3cccnc23)c(O)c2ccccc12)c1ccc(F)cc1	5.2 (active)
CN(c1ccc([N+](=O)[O-])cc1C(=O)Nc1ccccc1)C1CCCCC1	-0.377
CN=C1c2cc3c(Br)c(OC)ccc3n2CCN1C	0.218
O=C(CCCN1C(=O)c2cccc3cccc(c23)C1=O)N1CCN(c2ccccn2)CC1	0.0204
O=C(NNC(=S)Nc1cccc(C(F)(F)F)c1)c1cccc(Cl)c1	2.97
Fc1cc(F)c2nc(Nc3nc4c(F)cccc4s3)sc2c1	9.18 (active)
CCOC(=O)C1CCCN(C(=O)c2cn(CC(C)C)c(=O)c3cc(OC)c(OC)cc23)C1 (stereo not given)	-0.759
CCOc1ccc(NC(=O)CSc2nnc(CCNC(=O)c3ccc(OC)cc3)n2CC)cc1	-0.0739
CCCCS(=O)CC(CS(=O)CCCC)OC(=O)c1ccccc1 (stereo not given)	0.895
CCOc1ccccc1N1CCN(C(=S)Nc2ccc(S(N)(=O)=O)cc2)CC1	-0.356
COc1cc(C(=O)NNC2=CC(=O)CC(C)(C)C2)cc(OC)c1OC	-0.21
CC1=C(C(N)=O)C(c2cccs2)n2nc(-c3cccc(Cl)c3)nc2N1 (stereo not given)	2.14
N#C/C(=C(/O)COC(=O)Cc1c[nH]c2ccccc12)c1nc2ccccc2[nH]1	-0.819
